“And” between values parts separate entries of the source, which are not always exact repeats. Identical values can stand only once. Inconclusive results are not listed. The source made the active and inactive calls. The call rests on the fitted dose curve; in most records, active means well fitted curve in the direction sought with a large enough effect; inconclusive means small, poorly fitted or top-dose-only effect, or another doubt; inactive means no such curve, though single readings can be large; an effect the other way counts as inactive or inconclusive.

A short description of assay [1]: qHTS of pediatric cancer cell lines to identify multiple opportunities for drug repurposing: Primary screen for TC32 cells (AID 1347089). Further: nearly all actives have a fitted effect of over 60% in size. The following applies: TC32 Ewing sarcoma viability, CellTiter-Glo luminescence, 48 h; series mostly up to 45.8 µM. Put shortly:
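qHTS, TC32, 48 h drug treatment, CellTiter-Glo luminescence as a proxy for metabolically active cells; primary top concentration 46 µM (MIPE 11-pt, NPC 8-pt); confirmatory 11-pt.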

Assay [2] can be described thus: qHTS of pediatric cancer cell lines to identify multiple opportunities for drug repurposing: Primary screen for DAOY cells (AID 1347090). Further: nearly all actives have a fitted effect of over 55% in size. Further: potency means the concentration at half of the fitted maximal effect. The following applies: DAOY medulloblastoma viability, CellTiter-Glo luminescence, 48 h; series mostly up to 46 µM. In short, it runs like this:
(§1)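 Viability measured as metabolically active cells via CellTiter-Glo luminescence following 48 hours of compound exposure, 11-point dilutions in confirmatory testing. 500-1,000 cells/well plated 5 hours before dosing; controls were DMSO and 2.3 µM bortezomib.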
Background: In qHTS, concentration-response curves come from the screen itself.

Assay [3] in a line: qHTS of pediatric cancer cell lines to identify multiple opportunities for drug repurposing: Primary screen for SK-N-MC cells (AID 1347093). Further: potency means the concentration at half of the fitted maximal effect. As to conditions: SK-N-MC viability, CellTiter-Glo luminescence, 48 h; series mostly up to 46 µM. Put shortly: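 Metabolically active cells were quantified by ATP-dependent luminescence (CellTiter-Glo, 15 min at room temperature) following 48 h treatment. Cells had been plated at 500-1,000 per well and settled for 5 h beforehand.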

Assay [4] can be described thus: qHTS of pediatric cancer cell lines to identify multiple opportunities for drug repurposing: Primary screen for NB-EBc1 cells (AID 1347095). Further: potency means the concentration at half of the fitted maximal effect. As to conditions: NB-EBc1 neuroblastoma viability, CellTiter-Glo luminescence, 48 h; series mostly up to 46 µM. Put shortly: (§2)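 Primary screen of approved and investigational compounds on cells in growth media at 37 degrees C, 5% CO2. MIPE set at 11-point and NPC set at 8-point dilutions; viability scored by ATP-based luminescence at 48 hours.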

Assay [5] can be described thus: qHTS of pediatric cancer cell lines to identify multiple opportunities for drug repurposing: Primary screen for U-2 OS cells (AID 1347096). Further: nearly all actives have a fitted effect of over 50% in size. Further: potency means the concentration at half of the fitted maximal effect. As to conditions: U-2 OS viability, CellTiter-Glo luminescence, 48 h; series mostly up to 46 µM. In short, it runs like this: (§3)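 Viability after 48 h compound treatment at 37C, 500-1,000 cells/well, read as ATP luminescence with CellTiter-Glo. Primary screens used 11-point (MIPE, 0.78 nM-46 µM) or 8-point (NPC, 0.59 nM-46 µM) final concentrations; follow-up screens used 11-point dilutions.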

Assay [6] can be described thus: qHTS of pediatric cancer cell lines to identify multiple opportunities for drug repurposing: Primary screen for SK-N-SH cells (AID 1347098). Further: nearly all actives have a fitted effect of over 65% in size. Further: potency means the concentration at half of the fitted maximal effect. The following applies: SK-N-SH viability, CellTiter-Glo luminescence, 48 h; series mostly up to 57 µM. Put shortly: (§4)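 Cells (500-1,000/well) rested 5 h, then received compounds for 48 h; metabolically active cells were measured by CellTiter-Glo luminescence. Final concentrations spanned up to 46 µM (MIPE, 11-point) or 0.59 nM-46 µM (NPC, 8-point) in primary screens, 11-point in follow-ups.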

Assay [7] can be described thus: qHTS of pediatric cancer cell lines to identify multiple opportunities for drug repurposing: Primary screen for NB1643 cells (AID 1347099). Further: nearly all actives have a fitted effect of over 50% in size. Further: potency means the concentration at half of the fitted maximal effect. The following applies: NB1643 neuroblastoma viability, CellTiter-Glo luminescence, 48 h; series mostly up to 46 µM. In short, it runs like this: as §2
Assay [8] is described as follows: qHTS of pediatric cancer cell lines to identify multiple opportunities for drug repurposing: Primary screen for LAN-5 cells (AID 1347100). Further: potency means the concentration at half of the fitted maximal effect. As to conditions: LAN-5 neuroblastoma viability, CellTiter-Glo luminescence, 48 h; series mostly up to 46 µM. In short, it runs like this: as §3
A short description of assay [9]: qHTS of pediatric cancer cell lines to identify multiple opportunities for drug repurposing: Primary screen for OHS-50 cells (AID 1347103). Further: nearly all actives have a fitted effect of over 40% in size. Further: potency means the concentration at half of the fitted maximal effect. The following applies: OHS-50 osteosarcoma viability, CellTiter-Glo luminescence, 48 h; series mostly up to 57.3 µM. In short, it runs like this:
as §4

Assay [10] can be described thus: NS1 protein of Zika virus - qHTS assay to identify small molecule inhibitors in human HEK 293 cells (AID 1347053). Further: nearly all actives have a fitted effect of over 55% in size. As to conditions: HEK293 ZIKV MR766 infection, NS1 TR-FRET, 24 h; series mostly up to 46.1 µM. In short, it runs like this:
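HEK 293 cells pretreated with compound for 1 h, then infected with ZIKV MR766 (MOI 0.5) for 24 h at 37 C. NS1 detected by TR-FRET with two anti-NS1 antibodies; normalized to uninfected (0%) and infected (100%) wells.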

Assay [11] is described as follows: qHTS of pediatric cancer cell lines to identify multiple opportunities for drug repurposing: Primary screen for BT-37 cells (AID 1347094). Further: potency means the concentration at half of the fitted maximal effect. The following applies: BT-37 viability, CellTiter-Glo luminescence, 48 h; series mostly up to 57.3 µM. Put shortly:
as §2

A short description of assay [12]: qHTS of pediatric cancer cell lines to identify multiple opportunities for drug repurposing: Primary screen for Rh18 cells (AID 1347102). Further: nearly all actives have a fitted effect of over 65% in size. Further: potency means the concentration at half of the fitted maximal effect. The following applies: Rh18 rhabdomyosarcoma viability, CellTiter-Glo luminescence, 48 h; series mostly up to 46 µM. In short, it runs like this:
as §3

Assay [13] in a line: qHTS of pediatric cancer cell lines to identify multiple opportunities for drug repurposing: Primary screen for SJ-GBM2 cells (AID 1347091). Further: potency means the concentration at half of the fitted maximal effect. As to conditions: SJ-GBM2 viability, CellTiter-Glo luminescence, 48 h; series mostly up to 46 µM. In short, it runs like this:
as §1

The nature of assay [14]: qHTS of pediatric cancer cell lines to identify multiple opportunities for drug repurposing: Primary screen for A673 cells (AID 1347092). Further: nearly all actives have a fitted effect of over 45% in size. Further: potency means the concentration at half of the fitted maximal effect. As to conditions: A673 Ewing sarcoma viability, CellTiter-Glo ATP luminescence, 48 h; series mostly up to 46 µM. Put shortly:
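Luminescence from CellTiter-Glo, taken after 15 min at room temperature, served as the proxy for metabolically active cells following 48 h treatment. Both potency and efficacy were taken from curves fitted to the titration data.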

Assay [15] in a line: qHTS of pediatric cancer cell lines to identify multiple opportunities for drug repurposing: Primary screen for Saos-2 cells (AID 1347097). Further: potency means the concentration at half of the fitted maximal effect; nearly all actives have a fitted effect of over 40% in size. The following applies: Saos-2 viability, CellTiter-Glo ATP luminescence, 48 h; series mostly up to 46 µM. Put shortly:
as §2

A short description of assay [16]: qHTS of pediatric cancer cell lines to identify multiple opportunities for drug repurposing: Primary screen for BT-12 cells (AID 1347101). Further: nearly all actives have a fitted effect of over 25% in size. Further: potency means the concentration at half of the fitted maximal effect. The following applies: BT-12 viability, CellTiter-Glo luminescence, 48 h; series mostly up to 57.3 µM. Put shortly:
as §4

In the case of `CC(C)(N)C(=O)N[C@H](COCc1ccccc1)C(=O)N1CCC2(CC1)CN(S(C)(=O)=O)c1ccccc12`, the Potency result in [1], in assay [2], in assay [4], in assay [5] and in assay [8] was “inactive” throughout. Besides, the Potency in assay [3] is 23.5 µM (active); in assay [6] it was 30.4 µM (active); in assay [7], 23.5 µM (active); in [9], 27.3 µM (active).

As for `C#Cc1cccc(Nc2ncnc3cc(OCCOC)c(OCCOC)cc23)c1`, the Potency result in assay [10] and in assay [5] was “inactive” in each case. Moreover, the Potency was 1.05 µM (active) and 7.5 µM (active) in assay [3]; 19.3 µM (active) and 11 µM (active) in assay [11]; 5.9 µM (active) in assay [7]; 18.7 µM (active) in assay [12]; 19.3 µM (active) and 6.92 µM (active) in assay [9].

On to `CCC(C)(C)C(=O)O[C@H]1C[C@@H](C)C=C2C=C[C@H](C)[C@H](CC[C@@H]3C[C@@H](O)CC(=O)O3)[C@H]21`, for which the Potency entry in assay [10] and in assay [8] was “inactive” each time. Moreover, the Potency in assay [2] is 6.68 µM (active) and 5.9 µM (active); in [13], 3.35 µM (active) and 14.8 µM (active); in [14] it was 10.6 µM (active); in assay [3], 33.2 µM (active); in assay [5], 18.7 µM (active); in [15], 2.37 µM (active) and 2.96 µM (active). Also, the Potency in assay [6] was 7.7 µM (active) and 21.5 µM (active); in assay [12], 8.41 µM (active) and 14.8 µM (active); in assay [9] it was 6.17 µM (active) and 10.9 µM (active).

On to `COc1cc2nccc(Oc3ccc(NC(=O)NC4CC4)c(Cl)c3)c2cc1C(N)=O`, for which the Potency in assay [2] is 4.69 µM (active); in assay [13], 526 nM (active); in [14] it was 0.469 µM (active); in [3] it was 0.935 µM (active); in [11], 1.37 µM (active); in [4] it was 0.0935 µM (active). The Potency in assay [6] was 1.52 µM (active); in assay [7], 2.96 µM (active); in assay [8] it was 0.372 µM (active); in [16], 6.85 µM (active); in [12], 5.26 µM (active). Further, the Potency entry in assay [5] was “inactive”.

Regarding `COc1ccc(-c2ccc3c(N4CCOCC4)nc(N4C[C@@H](C)O[C@@H](C)C4)nc3n2)cc1CO`, the Potency in [13] is 296 nM (active); in [14] it was 11.8 µM (active); in assay [3] it was 0.0935 µM (active); in assay [11], 1.37 µM (active); in assay [4], 1.48 µM (active); in [9] it was 0.217 µM (active). Moreover, the Potency entry in assay [7] is “inactive”.

For the molecule `COc1ccc2c3n(c(=NC(=O)c4cccnc4)nc2c1OC)CCN3`, the Potency entry in assay [10] and in assay [16] was “inactive” throughout. The Potency is 1.87 µM (active) in assay [2]; 18700 nM (active) in [13]; 0.743 µM (active) in [14]; 0.372 µM (active) in assay [3]; 18.7 µM (active) in assay [4]; 1.18 µM (active) in [15]. Moreover, the Potency was 0.961 µM (active) in [6], 4.18 µM (active) in [7], 14.8 µM (active) in assay [8] and 0.968 µM (active) in assay [9].

As to `O=S(=O)(N=Cc1c(O)ccc2ccccc12)c1cccs1`, the Potency entry in [10], in assay [1], in assay [11], in assay [5], in assay [8] and in [12] was “inactive” throughout. In addition, the Potency is 9.35 µM (active) in [3] and 18.7 µM (active) in assay [15].

For `S=C(NCc1ccc2c(c1)OCO2)N1CCN(c2ncnc3c2oc2ccccc23)CC1`, the Potency result in assay [1], in assay [13] and in [6] was “inactive” each time. Besides, the Potency was 2.15 µM (active) in assay [2]; 1.71 µM (active) in [14]; 4.29 µM (active) in assay [3]; 8.55 µM (active) in assay [7]; 30.3 µM (active) in [8]; 1.98 µM (active) in assay [9].

On to `Nc1cccc(S(=O)(=O)N2CCCN(S(=O)(=O)c3ccc4c(c3)OCCO4)CC2)c1`, for which the Potency result in [1], in assay [2], in assay [14], in assay [3], in [11] and in assay [4] was “inactive” throughout. Besides, the Potency entry in [5], in assay [8] and in assay [12] was “inactive” each time.

As to `O=C(Nc1cccnc1)N1CCC(Cc2cccc(Oc3ccc(C(F)(F)F)cn3)c2)CC1`, the Potency result in [1], in [5], in assay [7] and in assay [12] was “inactive” each time. Also, the Potency in assay [2] was 14.8 µM (active); in assay [13] it was 18700 nM (active); in [14], 11.8 µM (active); in [16], 10.9 µM (active); in [9] it was 10.9 µM (active).

Take `CN(C)c1ccc(C2Nc3ccc4ccccc4c3C3=C2C(=O)CC(C)(C)C3)cc1Br` (configuration not stated): the Potency entry in [1], in [2], in assay [4], in assay [5], in assay [8] and in assay [16] was “inactive” throughout. Also, the Potency entry in [12] was “inactive”. Moreover, the Potency in assay [3] was 7.43 µM (active); in [7], 20.9 µM (active).

With `Cc1n[nH]c(C)c1Cc1sc2c(c1C(=O)N1C[C@H](O)CO1)c(=O)n(C)c(=O)n2CC(C)C`, the Potency result in assay [10], in assay [2], in assay [13], in [11], in [4] and in [5] was “inactive” throughout. Besides, the Potency entry in assay [6], in assay [12] and in assay [9] was “inactive” throughout. In addition, in assay [7], the Potency was 1.05 µM (active).

Regarding `O=c1ncn2nc(Sc3ccc(F)cc3F)ccc2c1-c1c(Cl)cccc1Cl`, the Potency result in assay [10], in assay [1], in assay [4], in assay [7] and in assay [12] was “inactive” in each case.

(Values after PubChem BioAssay (NCATS).)
